# Bioassay records from PubChem BioAssay.
# Tg IFNy HTS = T. gondii growth inhibition under IFN-gamma. 69,000 compounds, 3.8% hits. Toxoplasma gondii growth in IFN-gamma-treated host cells; active compounds read low. AID 1259416. activity change, negative = inhibition, % (test concentration not listed); in the data active = activity change below about -70%, passing the limit was not always enough;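 note: host cells are HeLa cells infected with Toxoplasma gondii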
# Numbers without * were called inactive; i = inactive; ! = repeats disagree. This excerpt belongs to a sample that is enriched for hits.
SMILES,Tg IFNy HTS
CCCC#Cc1ccc2c(c1)O[C@H](CN(C)Cc1ccccn1)[C@@H](C)CN([C@H](C)CO)S2(=O)=O,-29
Cc1ccc(C2c3[nH]c4ccccc4c3CCN2C(=O)c2ccccc2)cc1 (configuration not stated),i
CN(Cc1cccnc1)C1CCN(C(=O)c2cnccn2)C(C(=O)O)C1 (configuration not stated),8
Cc1ccc(CN2CCCC3(CC(n4ccnc4)CO3)C2)o1 (configuration not stated),2
CN(C)CC1(O)CCN(C(=O)Cc2ccc3c(c2)OCO3)C1 (configuration not stated),12
Cc1ccc2c(c1)CCCN2C(=O)c1cnn(-c2ccc(F)cc2)c1C,31
C/C=C/c1ccc2c(c1)O[C@@H](CN(C)C(=O)Nc1ccc(OC)cc1)[C@@H](C)CN([C@@H](C)CO)S2(=O)=O,100
COc1ccc(-c2ccc(C3[C@@H]4CN(C(=O)c5ccc(F)cc5)C[C@H]3N4)cc2)cc1 (some centres not stated),30
COc1cc(NC(=O)Nc2ccnn2C)cc(OC)c1,-8
O=S(=O)(c1ccc(F)cc1F)n1nccc1-c1ccc(-c2ccc(F)cc2F)o1,-111*
CC(C)(C)[S@@](=O)N1Cc2cc(C(=O)N[C@@H]3CCN(Cc4ccccc4)C3)nc(-c3cccc(-c4cccnc4)c3)c2[C@H]1CCO,-37
CO[C@@H]1CN(C)C(=O)c2ccc(NC(=O)c3nc4ccccc4s3)cc2OC[C@@H](C)N(Cc2cccnc2)C[C@H]1C,-85*
CO[C@@H]1CN(C)C(=O)c2cc(NC(=O)C3CCCCC3)ccc2OC[C@@H](C)N(Cc2cccnc2)C[C@H]1C,1
CC(C)Cn1nc(C(=O)O)c2c1CCN(C(=O)c1ccc3c(c1)OCCN3C)C2,3
O=C(c1ccco1)N1N=C(c2ccco2)CC1c1ccco1 (configuration not stated),-12
Cc1ccc(C)c(NC(=O)Cn2ncc3c(N4CCN(c5ccccn5)CC4)ncnc32)c1,-3
COCCn1c(-c2ccc(OC)cc2)cnc1SCC(=O)Nc1ccc(C)c(Cl)c1,-90*
COc1ccc(-c2nc(CN3C(=O)C(O)(c4ccc(C)cc4)c4ccccc43)c(C)o2)cc1 (configuration not stated),-124*
O=C(c1ccoc1)N1CCC2(CCN(Cc3cccc(F)c3)C2=O)C1 (configuration not stated),4
CCn1c(CNC(=O)C2C3C=CC4(CN(C(C)C)C(=O)C24)O3)nc2ccccc21 (configuration not stated),-34
COc1ccc(-c2nc3ccc(C)cn3c2NC2CCCC2)cc1O,8
O=C(NC1CCc2[nH]ncc2C1)c1cccc(CC2CCNCC2)c1 (configuration not stated),3
CCOc1ccc(S(=O)(=O)N2CCC3(CC2)Nc2cc(F)ccc2-n2cccc23)cc1,23
CC(C)C(NC(=O)c1ccc(Cn2cncn2)cc1)c1ccc2c(c1)OCCCO2 (configuration not stated),-10
Cc1ccc(Nc2cccc3ccccc23)cc1,-119*
SMILES,Tg IFNy HTS
CCc1ncc(C(=O)N(C)Cc2n[nH]c3c2CCCC3)cn1,-2
COc1cc(OC)c(NC(=O)Cn2c(=O)cc(C(=O)N3CCCC3)c3ccccc32)cc1Cl,1
O=C(CN1C(=O)CCc2cc(S(=O)(=O)N3CCCC3)ccc21)Nc1cccc(F)c1,-19
O=C(Nc1ccccc1OCCCc1ccccc1)C1CCOC1 (configuration not stated),4
COc1ccccc1C(=O)Nc1cccc(NC(=O)c2c(Cl)cnn2C)c1,-85*
C=CCNC(=O)c1ccc(-c2ccc(F)c(CO)c2)o1,45
CSc1nc(C(=O)N2CCc3c(cc(-c4cccc(Cl)c4)c(=O)n3CC3CC3)C2)cs1,-16
COc1ccc(CNC2=NCCNC23CCN(S(=O)(=O)c2ccc(C(C)C)cc2)CC3)cc1,-14
CC(C)c1cc(N2CCOC(C(F)(F)F)C2)nc(C(F)(F)F)n1 (configuration not stated),-81*
Cc1cc(C)cc(C(=O)N2CCc3c(CNc4ncccn4)nn(C)c3C2)c1,13
Cn1nc(-c2cccnc2)c2[nH]c(-c3ccccc3OC(F)F)nc21,-54
O=C(NNc1nc2cc(F)ccc2n2cccc12)c1cnccn1,-81*
CCc1ccccc1NC(=O)Cn1ncc2c(N3CCN(c4ccccn4)CC3)ncnc21,-56
C[C@H]1CN([C@@H](C)CO)C(=O)c2cc(C#Cc3ccccc3)cnc2O[C@@H]1CN(C)C(=O)c1ccccc1,-28
CCn1nc(C)c(C(=O)N2CCCC3(CC2)CNC(=O)O3)c1C (configuration not stated),59
O=C(CC(c1ccccc1)c1ccccc1)NCc1ccccc1,67
Cn1cc(-c2cnc(-c3ccccc3)nc2)cc1C(=O)NCCC#N,8
Cn1c2ccccc2c2n[nH]c(=O)nc21,-105*
Cc1nc(-c2cccc(F)c2)sc1CCNC(=O)C(=O)Nc1ccc2c(c1)OCCO2,-34
Cc1nc(-c2ccccc2)nc2c1COCC21CCN(C(=O)c2ccccc2)C1 (configuration not stated),-14
Cc1ccc(-c2cn[nH]c2C2CCCN(C(=O)c3c[nH]c(=O)cn3)C2)cc1 (configuration not stated),-20
Cc1ccc2[nH]c(CCNc3nc(CCN)nc4ccccc34)nc2c1C,-3
CC(=O)CC/C=C(\C)CC/C=C(\C)CC/C=C(\C)CCC=C(C)C,-77*
CO[C@@H]1CN(C)C(=O)c2cc(NC(=O)c3ccc(Oc4ccccc4)cc3)ccc2OC[C@@H](C)NC[C@H]1C,-119*
CCc1cc2c(=O)n(CC(=O)NC(C)c3nc4ccccc4n3C(C)C)cnc2s1 (configuration not stated),25
SMILES,Tg IFNy HTS
COc1nc(Nc2ccccc2)nc(OC)n1,-116*
Cc1cc(C)c2[nH]c(=O)c(-c3c(-c4ccccc4)ncn3C3CCNC3)cc2c1 (configuration not stated),236
O=C(Nc1cc(Cl)c(-n2cccc2)cc1Cl)c1ccc(Cl)cc1,45
CNC(=O)N1CC(=O)NCC12CCN(C(=O)Nc1ccccc1)C2 (configuration not stated),-11
c1ccc(CCNc2nnns2)cc1,-97*
CCc1ccc(NC(=O)C(=O)NCCc2sc(-c3cccc(F)c3)nc2C)cc1,-14
O=C(c1nc2sccn2c1CN1CCCC(c2ccccc2)C1)N1CCCCCCC1 (configuration not stated),-21
CCCc1nc(CNC(=O)[C@@H]2C[C@@H]3C=C[C@H]2C3)cs1,1
COc1cc2c(cc1OC)C(c1ccccc1Cl)N(c1ccc(C)cc1)C(=O)C2 (configuration not stated),-91*
COc1c(F)cc(C2CC(=O)Nc3c2c(C(C)C)nn3C)cc1Cl (configuration not stated),4
CC(C)N1CCOC(CC(=O)N(C)Cc2ccsc2)C1 (configuration not stated),1
CNC(=O)c1ccc(-c2nc(CN3CCN(S(=O)(=O)c4ccc(C)cc4C)CC3)c(C)o2)cc1,-66
CC(C)NC(=O)N1CCC2(CC1)c1ncc(-c3ccnn3C)n1CCN2C,-89*
Cc1cncc(C(=O)N(C)CCCOc2c(C)cccc2C)c1,-7
O=C(CSc1n[nH]c(=O)n1-c1ccccc1C(F)(F)F)c1ccc(F)cc1,-29
CN1C(=O)C(CCC(=O)O)c2ccccc21 (configuration not stated),27
Cc1cccc(-c2nc(Cn3nnc(C(=O)NCc4ccc(C(C)C)cc4)c3C)c(C)o2)c1,-89*
